The source made the active and inactive calls.
tested on: not listed separately; assay: splicing luciferase reporter signal modulators, primary screen, spliceosome inhibition project, cell-based, HEK293, splice +/- reporter (AID 1101); settings: luminescence, 24 h, higher = more signal, called active from +8 up or from −8 down;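 also: HEK293 cells carrying a splicing-competent luciferase reporter gene; test concentration not given here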

SMILES | z-score
C=C(COC)/C(=C/C[C@@H](OC(=O)c1ccncc1)c1ccc(CO)o1)c1cc(C(=O)OC)ccc1OC | 0.804 (inactive)
CC(C)N1C(=O)c2ccccc2[C@](C)(C(=O)NCCN2CCOCC2)[C@@H]1c1ccc(CO)cc1 | 0.0672 (inactive)
COCCCNC(=O)[C@@H]1c2ccccc2C(=O)N(Cc2ccccc2Cl)[C@H]1c1ccc(CO)cc1 | 0.5 (inactive)
CC(C)NC(=O)[C@@]1(c2ccc([N+](=O)[O-])cc2)CC(=O)N(C2CCCCC2)[C@@H]1c1ccc(CO)cc1I | 0.61 (inactive)
C=C(CCCC)/C(=C/C[C@H](OC(C)=O)c1ccccc1OCCO)c1cc(C(=O)OC)ccc1OC | -0.616 (inactive)
COCCOC(=O)N1C(=O)[C@@]2(c3cc(C#Cc4ccc(OC)cc4)ccc31)[C@H](c1ccc(O)cc1)N1[C@H](c3ccccc3)[C@H](c3ccccc3)OC(=O)[C@H]1[C@@H]2C(=O)N1CCc2cc(OC)c(OC)cc2C1 | -1.34 (inactive)
O=C1C2C=CC(C(O)Cc3ccccc3)N(n3cnnc3)C2C(=O)N1Cc1ccccc1 (centres undefined) | -0.195 (inactive)
C=CC[C@]1(C(=O)NCc2ccccc2)N=C(c2ccc(OCCCO)cc2)O[C@H]1c1ccccc1N=[N+]=[N-] | -0.457 (inactive)
CCOC(=O)C[C@H]1[C@H](OC(=O)c2ccc(C(=O)c3ccccc3)cc2)[C@@H](NC(=O)c2ccc3ccccc3n2)c2cc(OCCCO)ccc2N1C(=O)c1ccccc1 | 0.305 (inactive)
CN(C)C(=O)[C@@]1(CCS(=O)(=O)c2ccccc2)COC(c2ccc(OCCCO)cc2)=N1 | -0.824 (inactive)
COc1ccccc1CN1C(=O)c2ccccc2[C@@H](C(=O)NC2CC2)[C@@H]1c1ccc(CO)cc1 | 0.0463 (inactive)
COC(=O)[C@H](Cc1ccccc1)N[C@@H](/C=C/C1CC1)[C@H](O)Cc1ccccc1 | 0.488 (inactive)
O=C1C2C=CC(C(O)c3cccc4ccccc34)N(Nc3ccccc3F)C2C(=O)N1c1ccccc1 (centres undefined) | -0.05 (inactive)
O=C(CS)NCCCCCCNC(=O)[C@@H]1C[C@@H]2C(=O)N[C@@H](Cc3ccccc3)C(=O)N2[C@@H]1c1cccc(OCCO)c1 | 0.528 (inactive)
NC(=O)NCC#Cc1ccc2c(c1)[C@]1(C(=O)N2)[C@H](C(N)=O)[C@H]2C(=O)O[C@H](c3ccccc3)[C@H](c3ccccc3)N2[C@@H]1c1ccc(O)cc1 | -0.712 (inactive)
CCCC[C@@H]1C[C@H]1[C@@H](NC(=O)c1cccs1)c1ccc(-c2ccccc2)cc1 | -1.23 (inactive)
C=CCOC(=O)[C@H]1[C@@H]2C(=O)O[C@@H](c3ccccc3)[C@@H](c3ccccc3)N2[C@@H](c2ccc(OCCOC(=O)[C@@H]3C[C@@H]4C(=O)N[C@@H](CCCCNC(C)=O)C(=O)N4[C@@H]3c3ccc(O)cc3)cc2)[C@]12C(=O)Nc1ccccc12 | -0.0104 (inactive)
CCCCCCc1nc(-c2ccc(OC)nc2)cc2c1[Si](C(C)C)(C(C)C)O[C@H]2c1ccccc1 | -0.0107 (inactive)
CC(C)C(CO)N1C(=O)[C@@H]2C3C(=O)OCCC/C=C\[C@H]3OC23C=CCN(CCN2CCOCC2)C(=O)[C@@H]13 (some centres undefined) | 0.963 (inactive)
C=C(COC)/C(=C/C[C@@H](OC(C)=O)c1ccc(OCCO)cc1)c1cnc2ccccc2c1 | -0.949 (inactive)
CN(C)CCCCCCNC(=O)[C@@H]1C[C@@H]2C(=O)N[C@@H](Cc3ccccc3)C(=O)N2[C@@H]1c1ccc(O)cc1 | -0.926 (inactive)
Cc1nc2cc(Br)ccc2c(=O)o1 | 0.502 (inactive)
COCCOC(=O)N1C(=O)[C@@]2(c3ccccc31)[C@H](c1ccc(O)cc1)N1[C@H](c3ccccc3)[C@H](c3ccccc3)OC(=O)[C@H]1[C@@H]2C(=O)Nc1nc2ccccc2s1 | -1.3 (inactive)
COCC(=C=CC[C@@H](O)c1cccc(OCCO)c1)C[C@@H](O)c1ccccn1 | 0.758 (inactive)

biological target: Fibroblast growth factor 10 (Homo sapiens) (UniProt O15520); assay: FGF10 binders on small-molecule microarrays, primary screen, biochemical, small-molecule microarray, 635 nm fluorescence (AID 1102); settings: FGF10 binding, fluorescence 635 nm, higher = more signal
Sequence (O15520 whole entry, looked up): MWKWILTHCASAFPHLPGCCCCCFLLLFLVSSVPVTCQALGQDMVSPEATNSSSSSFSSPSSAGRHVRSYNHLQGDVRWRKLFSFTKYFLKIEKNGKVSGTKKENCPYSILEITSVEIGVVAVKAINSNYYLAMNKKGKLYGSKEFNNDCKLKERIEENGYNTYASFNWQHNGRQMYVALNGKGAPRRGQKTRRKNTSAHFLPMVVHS

SMILES | composite z-score
Cc1ccccc1C(O)C1C=CC2C(=O)N(c3ccccc3)C(=O)C2N1Nc1ccc(C(C)C)cc1 (centres undefined) | 0.971
CCS[C@H]1[C@@H](C(=O)O)[C@H](c2ccc(C)cc2)N(S(=O)(=O)c2ccc(C)cc2)[C@@H]1CC | 1.14
COc1cc(NN2C(C(O)c3ccco3)C=CC3C(=O)N(c4ccccc4)C(=O)C32)cc(OC)c1OC (centres undefined) | -0.0151
CNS(=O)(=O)c1ccc(C)cc1 | 0.648
O=C1N(Cc2ccccc2)c2ccccc2[C@@H]2OC(c3ccc(OCCCO)cc3)=N[C@]12CCS(=O)(=O)c1ccccc1 | 0.17
COc1cc2c(cc1O)C(C1CC1)N(Cc1sc3ccccc3c1Cl)CC2 (centres undefined) | -0.326
Oc1ccc2cc[n+](Cc3sc4ccccc4c3Cl)cc2c1 | 0.469
CC(C)N1C(=O)C[C@@](C(=O)NCC(F)(F)F)(c2ccc([N+](=O)[O-])cc2)[C@H]1c1ccc(CO)cc1 | -0.244
COCCCNC(=O)[C@@]1(C)c2ccccc2C(=O)N(C(C)C)[C@H]1c1ccc(CO)cc1 | 0.555
COCCOC(=O)N1C(=O)[C@@]2(c3cc(C#CCC(C(=O)OC)C(=O)OC)ccc31)[C@H](c1ccccc1OCCO)N1[C@H](c3ccccc3)[C@H](c3ccccc3)OC(=O)[C@H]1[C@@H]2C(=O)N1CCN(c2ncccn2)CC1 | 1.08
CCOC(=O)[C@H]1C/C=C/C[C@H](C(=O)OCC)C(=O)O[C@H]2[C@@H](OC)O[C@H](CO)[C@@H](OC(=O)c3c(OC)cccc3OC)[C@@H]2OC1=O | 0.803
C=C(COC)/C(=C/C[C@@H](OC(=O)c1ccncc1)c1ccc(CO)o1)c1cc(C(=O)OC)ccc1OC | 1.47
CC(C)N1C(=O)c2ccccc2[C@](C)(C(=O)NCCN2CCOCC2)[C@@H]1c1ccc(CO)cc1 | -0.499
COCCCNC(=O)[C@@H]1c2ccccc2C(=O)N(Cc2ccccc2Cl)[C@H]1c1ccc(CO)cc1 | 0.629
CC(C)NC(=O)[C@@]1(c2ccc([N+](=O)[O-])cc2)CC(=O)N(C2CCCCC2)[C@@H]1c1ccc(CO)cc1I | -0.0505
C=C(CCCC)/C(=C/C[C@H](OC(C)=O)c1ccccc1OCCO)c1cc(C(=O)OC)ccc1OC | 0.143
COCCOC(=O)N1C(=O)[C@@]2(c3cc(C#Cc4ccc(OC)cc4)ccc31)[C@H](c1ccc(O)cc1)N1[C@H](c3ccccc3)[C@H](c3ccccc3)OC(=O)[C@H]1[C@@H]2C(=O)N1CCc2cc(OC)c(OC)cc2C1 | 0.636
O=C1C2C=CC(C(O)Cc3ccccc3)N(n3cnnc3)C2C(=O)N1Cc1ccccc1 (centres undefined) | 0.33

SMILES | composite z-score
C=CC[C@]1(C(=O)NCc2ccccc2)N=C(c2ccc(OCCCO)cc2)O[C@H]1c1ccccc1N=[N+]=[N-] | 0.819
CCOC(=O)C[C@H]1[C@H](OC(=O)c2ccc(C(=O)c3ccccc3)cc2)[C@@H](NC(=O)c2ccc3ccccc3n2)c2cc(OCCCO)ccc2N1C(=O)c1ccccc1 | 0.719
CN(C)C(=O)[C@@]1(CCS(=O)(=O)c2ccccc2)COC(c2ccc(OCCCO)cc2)=N1 | 0.314
COc1ccccc1CN1C(=O)c2ccccc2[C@@H](C(=O)NC2CC2)[C@@H]1c1ccc(CO)cc1 | 1.27
COC(=O)[C@H](Cc1ccccc1)N[C@@H](/C=C/C1CC1)[C@H](O)Cc1ccccc1 | -0.865
O=C1C2C=CC(C(O)c3cccc4ccccc34)N(Nc3ccccc3F)C2C(=O)N1c1ccccc1 (centres undefined) | 0.606
O=C(CS)NCCCCCCNC(=O)[C@@H]1C[C@@H]2C(=O)N[C@@H](Cc3ccccc3)C(=O)N2[C@@H]1c1cccc(OCCO)c1 | 1.32
NC(=O)NCC#Cc1ccc2c(c1)[C@]1(C(=O)N2)[C@H](C(N)=O)[C@H]2C(=O)O[C@H](c3ccccc3)[C@H](c3ccccc3)N2[C@@H]1c1ccc(O)cc1 | 0.353
CCCC[C@@H]1C[C@H]1[C@@H](NC(=O)c1cccs1)c1ccc(-c2ccccc2)cc1 | 0.655
C=CCOC(=O)[C@H]1[C@@H]2C(=O)O[C@@H](c3ccccc3)[C@@H](c3ccccc3)N2[C@@H](c2ccc(OCCOC(=O)[C@@H]3C[C@@H]4C(=O)N[C@@H](CCCCNC(C)=O)C(=O)N4[C@@H]3c3ccc(O)cc3)cc2)[C@]12C(=O)Nc1ccccc12 | 0.768
CCCCCCc1nc(-c2ccc(OC)nc2)cc2c1[Si](C(C)C)(C(C)C)O[C@H]2c1ccccc1 | 0.289
CC(C)C(CO)N1C(=O)[C@@H]2C3C(=O)OCCC/C=C\[C@H]3OC23C=CCN(CCN2CCOCC2)C(=O)[C@@H]13 (some centres undefined) | 0.0971
C=C(COC)/C(=C/C[C@@H](OC(C)=O)c1ccc(OCCO)cc1)c1cnc2ccccc2c1 | 1.57
CN(C)CCCCCCNC(=O)[C@@H]1C[C@@H]2C(=O)N[C@@H](Cc3ccccc3)C(=O)N2[C@@H]1c1ccc(O)cc1 | 1.06
Cc1nc2cc(Br)ccc2c(=O)o1 | 0.543
COCCOC(=O)N1C(=O)[C@@]2(c3ccccc31)[C@H](c1ccc(O)cc1)N1[C@H](c3ccccc3)[C@H](c3ccccc3)OC(=O)[C@H]1[C@@H]2C(=O)Nc1nc2ccccc2s1 | 0.724
COCC(=C=CC[C@@H](O)c1cccc(OCCO)c1)C[C@@H](O)c1ccccn1 | 0.751
